# PubChem BioAssay (NCI)
# About 79,000 compounds went through this panel and 15% of them were active in at least one assay; those are over-represented in the sample as a whole. Unmarked numbers belong to inactive results. Active and inactive are the calls of the source. Cut-off read from the data, not from the text of the source: active = growth inhibition above about 70%; inactive = the rest.
# Columns and labels:
# [1] = NCI Yeast Anticancer Drug Screen. Data for the rad52 strain (AID 147);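 note: 0% = growth of vehicle-treated control cultures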; settings: S. cerevisiae rad52 mutant growth inhibition, stronger effect = higher value
# Summary of the method: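 Genetically altered yeast (DNA damage repair defect) treated with compound; inhibition calculated relative to vehicle.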
# [2] = NCI Yeast Anticancer Drug Screen. Data for the wt1 strain (AID 149);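 note: 0% = growth of vehicle-treated wt1 cultures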; settings: S. cerevisiae wt1 strain (SPY 50644) growth inhibition, stronger effect = higher value
# Summary of the method: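 Measured: growth of wt1 yeast under compound versus vehicle treatment, reported as inhibition.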
# [3] = NCI Yeast Anticancer Drug Screen. Data for the rad50EPP+ strain (AID 151);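 note: 0% = growth of vehicle-treated control cultures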; settings: S. cerevisiae rad50 mutant strain, stronger effect = higher value
# Summary of the method: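 Strain rad50EPP+; compound exposure; % growth inhibition vs vehicle.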
# [4] = NCI Yeast Anticancer Drug Screen. Data for the mgt1 strain (AID 153); settings: S. cerevisiae mgt1 mutant growth inhibition, stronger effect = higher value
# Summary of the method: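 Read-out: yeast growth inhibition vs vehicle control. Strain mgt1, drawn from a panel altered in DNA damage repair or cell cycle control.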
# [5] = NCI Yeast Anticancer Drug Screen. Data for the rad50 strain (AID 155);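 note: 0% = growth of vehicle-only cultures of the same strain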; settings: S. cerevisiae rad50 strain growth inhibition, stronger effect = higher value
# Summary of the method: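 Growth of the mutant yeast was measured after compound exposure and referenced to vehicle-treated cultures.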
# [6] = NCI Yeast Anticancer Drug Screen. Data for the mec2-1 strain (AID 157); settings: S. cerevisiae mec2-1 strain, stronger effect = higher value
# Summary of the method: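 Cells of the genetically defined mec2-1 yeast strain are incubated with test compound. Inhibition of growth is calculated against vehicle-treated controls.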
# [7] = NCI Yeast Anticancer Drug Screen. Data for the rad14 strain (AID 159);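 note: 0% = growth of vehicle-treated control cultures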; settings: S. cerevisiae rad14 strain growth inhibition, stronger effect = higher value
# Summary of the method: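 Here, inhibition of yeast growth was measured after compound exposure, using a strain with a genetic defect in DNA damage repair and vehicle-treated cultures as the reference.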
# [8] = NCI Yeast Anticancer Drug Screen. Data for the sgs1 mgt1 strain (AID 161);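 note: 0% = growth of cultures given vehicle only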; settings: S. cerevisiae sgs1 mgt1 strain, stronger effect = higher value
# Summary of the method: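 Genetically altered yeast, compound exposure, growth inhibition relative to vehicle.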
# [9] = NCI Yeast Anticancer Drug Screen. Data for the CLN2oe strain (AID 163);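 note: 0% = growth of vehicle-only control cultures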; settings: S. cerevisiae CLN2oe strain, stronger effect = higher value
# Summary of the method: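 Strain altered in cell-cycle control, incubated with compound; growth compared to solvent-treated controls.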
# [10] = NCI Yeast Anticancer Drug Screen. Data for the cln2 rad14 strain (AID 165);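 note: 0% = growth equal to vehicle treated cultures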; settings: S. cerevisiae cln2 rad14 strain, stronger effect = higher value
# Summary of the method: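 The screen exposed genetically defined yeast (cln2 rad14) to test compounds and scored growth inhibition relative to vehicle-treated controls.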
# [11] = NCI Yeast Anticancer Drug Screen. Data for the bub3 strain (AID 167); settings: S. cerevisiae bub3 mutant strain, stronger effect = higher value
# Summary of the method: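 Whole-cell yeast assay. The mutant strain was incubated with compounds, and growth inhibition was determined by comparison with vehicle-treated cells.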
# [12] = NCI Yeast Anticancer Drug Screen. Data for the wt2 strain (AID 169);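 note: 0% = growth of vehicle-treated yeast cultures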; settings: S. cerevisiae wt2 strain growth inhibition, stronger effect = higher value
# Summary of the method: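 Steps: yeast strain treated with compound; growth recorded; inhibition calculated relative to cultures given vehicle alone.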
# [13] = NCI Yeast Anticancer Drug Screen. Data for the sgs1 strain (AID 173);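 note: 0% = growth of vehicle-only control cultures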; settings: S. cerevisiae sgs1 mutant, stronger effect = higher value
# Summary of the method: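 Inhibition of yeast growth served as the measure. The mutant strain was treated with each compound, and growth was normalised to cultures receiving vehicle alone.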
# [14] = NCI Yeast Anticancer Drug Screen. Data for the mlh1 rad18 strain (AID 175); settings: S. cerevisiae mlh1 rad18 strain growth inhibition, stronger effect = higher value
# Summary of the method: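 Compound-treated yeast growth, normalised to vehicle controls. Strain bears defined DNA repair mutations.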
# [15] = NCI Yeast Anticancer Drug Screen. Data for the rad18 strain (AID 177); settings: S. cerevisiae rad18 mutant growth inhibition, stronger effect = higher value
# Summary of the method: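 Inhibition values reflect reduced yeast growth compared with vehicle-treated controls, using a strain engineered with a DNA damage repair defect.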
# [16] = at 5.0 µM (retest, dose inferred, filed as 0.5)
# [17] = at 50.0 µM (retest, dose inferred, filed as 5.0)
smiles,measurement,setting,value
CCCCCCCCCCCCCCN,growth inhibition,[1]; at 1.2 µM,8%
same,growth inhibition,[1]; at 3.7 µM,1%
same,growth inhibition,[1]; at 11.0 µM,-3%
same,growth inhibition,[1]; at 33.0 µM,23%
same,growth inhibition,[1]; at 100.0 µM,98% (active)
same,growth inhibition,[2]; at 1.2 µM,4%
same,growth inhibition,[2]; at 3.7 µM,-5%
same,growth inhibition,[2]; at 11.0 µM,-1%
same,growth inhibition,[2]; at 33.0 µM,6%
same,growth inhibition,[2]; at 100.0 µM,98% (active)
same,growth inhibition,[3]; at 1.2 µM,-9%
same,growth inhibition,[3]; at 3.7 µM,18%
same,growth inhibition,[3]; at 11.0 µM,32%
same,growth inhibition,[3]; at 33.0 µM,64%
same,growth inhibition,[3]; at 100.0 µM,97% (active)
same,growth inhibition,[4]; at 1.2 µM,-2%
same,growth inhibition,[4]; at 3.7 µM,1%
same,growth inhibition,[4]; at 11.0 µM,-5%
same,growth inhibition,[4]; at 33.0 µM,52%
same,growth inhibition,[4]; at 100.0 µM,99% (active)
same,growth inhibition,[5]; at 1.2 µM,11%
same,growth inhibition,[5]; at 3.7 µM,17%
same,growth inhibition,[5]; [16],100% (active)
same,growth inhibition,[5]; at 11.0 µM,11%
same,growth inhibition,[5]; at 33.0 µM,52%
same,growth inhibition,[5]; [17],97% (active)
same,growth inhibition,[5]; at 50.0 µM,90.3% (active)
same,growth inhibition,[5]; at 100.0 µM,98% (active)
same,growth inhibition,[6]; at 1.2 µM,-10%
same,growth inhibition,[6]; at 3.7 µM,-5%
same,growth inhibition,[6]; [16],100% (active)
same,growth inhibition,[6]; at 11.0 µM,-9%
same,growth inhibition,[6]; at 33.0 µM,38%
same,growth inhibition,[6]; [17],96% (active)
same,growth inhibition,[6]; at 50.0 µM,92.1% (active)
same,growth inhibition,[6]; at 100.0 µM,99% (active)
same,growth inhibition,[7]; at 1.2 µM,20%
same,growth inhibition,[7]; at 3.7 µM,20%
same,growth inhibition,[7]; at 11.0 µM,14%
same,growth inhibition,[7]; at 33.0 µM,15%
same,growth inhibition,[7]; at 100.0 µM,99% (active)
same,growth inhibition,[8]; [16],-20%
same,growth inhibition,[8]; [17],99% (active)
same,growth inhibition,[8]; at 50.0 µM,90.8% (active)
same,growth inhibition,[9]; at 1.2 µM,6%
same,growth inhibition,[9]; at 3.7 µM,6%
same,growth inhibition,[9]; at 11.0 µM,-14%
same,growth inhibition,[9]; at 33.0 µM,37%
same,growth inhibition,[9]; at 100.0 µM,98% (active)
same,growth inhibition,[10]; [16],24%
same,growth inhibition,[10]; [17],99% (active)
same,growth inhibition,[10]; at 50.0 µM,88.2% (active)
same,growth inhibition,[11]; at 1.2 µM,25%
same,growth inhibition,[11]; at 3.7 µM,7%
same,growth inhibition,[11]; [16],31%
same,growth inhibition,[11]; at 11.0 µM,21%
same,growth inhibition,[11]; at 33.0 µM,58%
same,growth inhibition,[11]; [17],99% (active)
same,growth inhibition,[11]; at 50.0 µM,90.7% (active)
same,growth inhibition,[11]; at 100.0 µM,98% (active)
same,growth inhibition,[12]; at 1.2 µM,3%
same,growth inhibition,[12]; at 3.7 µM,-1%
same,growth inhibition,[12]; at 11.0 µM,4%
same,growth inhibition,[12]; at 33.0 µM,27%
same,growth inhibition,[12]; at 100.0 µM,99% (active)
same,growth inhibition,[13]; at 1.2 µM,10%
same,growth inhibition,[13]; at 3.7 µM,16%
same,growth inhibition,[13]; at 11.0 µM,19%
same,growth inhibition,[13]; at 33.0 µM,65%
same,growth inhibition,[13]; at 100.0 µM,98% (active)
same,growth inhibition,[14]; [16],100% (active)
same,growth inhibition,[14]; [17],97% (active)
same,growth inhibition,[14]; at 50.0 µM,91.2% (active)
same,growth inhibition,[15]; at 1.2 µM,-3%
same,growth inhibition,[15]; at 3.7 µM,4%
same,growth inhibition,[15]; at 11.0 µM,5%
same,growth inhibition,[15]; at 33.0 µM,24%
same,growth inhibition,[15]; at 100.0 µM,98% (active)
N#CCC(=O)N/N=C(\c1ccccc1)C(c1ccccc1)C1(O)C(=O)Nc2c(Cl)ccc(Cl)c21 (stereo not drawn),growth inhibition,[1]; at 1.2 µM,0%
same,growth inhibition,[1]; at 3.7 µM,0%
same,growth inhibition,[1]; at 11.0 µM,3%
same,growth inhibition,[1]; at 33.0 µM,9%
same,growth inhibition,[1]; at 100.0 µM,11%
same,growth inhibition,[2]; at 1.2 µM,0%
same,growth inhibition,[2]; at 3.7 µM,0%
same,growth inhibition,[2]; at 11.0 µM,0%
same,growth inhibition,[2]; at 33.0 µM,-1%
same,growth inhibition,[2]; at 100.0 µM,-3%
same,growth inhibition,[3]; at 1.2 µM,2%
same,growth inhibition,[3]; at 3.7 µM,10%
same,growth inhibition,[3]; at 11.0 µM,15%
same,growth inhibition,[3]; at 33.0 µM,24%
same,growth inhibition,[3]; at 100.0 µM,32%
same,growth inhibition,[4]; at 1.2 µM,1%
same,growth inhibition,[4]; at 3.7 µM,-1%
same,growth inhibition,[4]; at 11.0 µM,-3%
same,growth inhibition,[4]; at 33.0 µM,-2%
same,growth inhibition,[4]; at 100.0 µM,19%
same,growth inhibition,[5]; at 1.2 µM,5%
same,growth inhibition,[5]; at 3.7 µM,0%
same,growth inhibition,[5]; [16],7%
same,growth inhibition,[5]; at 11.0 µM,8%
same,growth inhibition,[5]; at 33.0 µM,15%
same,growth inhibition,[5]; [17],51%
same,growth inhibition,[5]; at 50.0 µM,43.8%
same,growth inhibition,[5]; at 100.0 µM,25%
same,growth inhibition,[6]; at 1.2 µM,3%
same,growth inhibition,[6]; at 3.7 µM,4%
same,growth inhibition,[6]; [16],-11%
same,growth inhibition,[6]; at 11.0 µM,4%
same,growth inhibition,[6]; at 33.0 µM,6%
same,growth inhibition,[6]; [17],36%
same,growth inhibition,[6]; at 50.0 µM,41%
same,growth inhibition,[6]; at 100.0 µM,11%
same,growth inhibition,[7]; at 1.2 µM,3%
same,growth inhibition,[7]; at 3.7 µM,7%
same,growth inhibition,[7]; at 11.0 µM,10%
same,growth inhibition,[7]; at 33.0 µM,27%
same,growth inhibition,[7]; at 100.0 µM,39%
same,growth inhibition,[8]; [16],4%
same,growth inhibition,[8]; [17],39%
same,growth inhibition,[8]; at 50.0 µM,51.8%
same,growth inhibition,[9]; at 1.2 µM,-1%
same,growth inhibition,[9]; at 3.7 µM,-2%
same,growth inhibition,[9]; at 11.0 µM,-2%
same,growth inhibition,[9]; at 33.0 µM,-8%
same,growth inhibition,[9]; at 100.0 µM,-11%
same,growth inhibition,[10]; [16],9%
same,growth inhibition,[10]; [17],10%
same,growth inhibition,[10]; at 50.0 µM,6.8%
same,growth inhibition,[11]; at 1.2 µM,2%
same,growth inhibition,[11]; at 3.7 µM,5%
same,growth inhibition,[11]; [16],8%
same,growth inhibition,[11]; at 11.0 µM,11%
same,growth inhibition,[11]; at 33.0 µM,15%
same,growth inhibition,[11]; [17],30%
same,growth inhibition,[11]; at 50.0 µM,30.3%
same,growth inhibition,[11]; at 100.0 µM,24%
